Reference: publication PMC4336329 (PLoS ONE, 2015)
The campaign covered roughly 310,000 compounds. About 14,000 (4.5%) showed an effect of 50% or more. Effects have a minus sign here. What follows is part of a selection rich in strong results, with near analogues and random picks from the rest.

target: human ether-à-go-go-related gene (hERG) potassium channel (human, UniProt Q12809); assay: primary screen, population patch clamp on CHO cells stably expressing hERG; higher = less effect of the substance
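Also: peak tail current of the secondary pulse compared with the same well before compound.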

human ether-à-go-go-related gene (hERG) potassium channel, sequence (Q12809 whole entry, looked up): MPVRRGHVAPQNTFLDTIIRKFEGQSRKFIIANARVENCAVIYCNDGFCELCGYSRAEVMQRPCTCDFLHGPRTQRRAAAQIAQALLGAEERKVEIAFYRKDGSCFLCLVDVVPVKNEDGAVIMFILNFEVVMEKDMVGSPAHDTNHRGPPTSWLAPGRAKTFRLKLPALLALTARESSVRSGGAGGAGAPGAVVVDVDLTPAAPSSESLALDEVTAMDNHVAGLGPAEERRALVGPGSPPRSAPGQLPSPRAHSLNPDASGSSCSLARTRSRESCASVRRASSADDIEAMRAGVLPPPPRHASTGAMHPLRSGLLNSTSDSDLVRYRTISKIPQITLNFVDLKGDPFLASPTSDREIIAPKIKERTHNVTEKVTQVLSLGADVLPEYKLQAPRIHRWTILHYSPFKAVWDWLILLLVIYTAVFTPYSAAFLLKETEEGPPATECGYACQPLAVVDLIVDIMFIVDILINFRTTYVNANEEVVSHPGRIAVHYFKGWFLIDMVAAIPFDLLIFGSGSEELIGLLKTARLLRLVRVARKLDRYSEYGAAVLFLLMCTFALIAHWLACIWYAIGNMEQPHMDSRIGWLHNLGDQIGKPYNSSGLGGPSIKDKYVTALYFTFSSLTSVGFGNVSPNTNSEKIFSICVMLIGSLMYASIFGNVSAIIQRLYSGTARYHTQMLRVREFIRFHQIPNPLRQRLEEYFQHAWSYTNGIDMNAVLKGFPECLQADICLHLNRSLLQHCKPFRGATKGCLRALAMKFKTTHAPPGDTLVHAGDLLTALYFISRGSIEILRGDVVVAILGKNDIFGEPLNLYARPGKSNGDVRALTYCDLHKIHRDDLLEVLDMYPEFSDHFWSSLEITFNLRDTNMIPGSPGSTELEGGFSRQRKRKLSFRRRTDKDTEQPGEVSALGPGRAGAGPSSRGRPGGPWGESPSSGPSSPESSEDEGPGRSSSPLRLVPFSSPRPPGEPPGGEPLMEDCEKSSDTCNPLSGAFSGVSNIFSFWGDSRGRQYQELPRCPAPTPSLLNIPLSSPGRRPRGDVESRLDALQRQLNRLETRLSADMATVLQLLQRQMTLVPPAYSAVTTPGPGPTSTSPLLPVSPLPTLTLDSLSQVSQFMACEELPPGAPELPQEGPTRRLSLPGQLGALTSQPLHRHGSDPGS

SMILES	hERG current change (%, negative = inhibition) at 10uM
Cc1ccc(C)c(Nc2cc(C)nc(-c3ccccc3O)n2)c1	15%
Cl.O=S(=O)(NCC(c1ccco1)N1CCCCC1)c1cccc(C(F)(F)F)c1 (centres unmarked)	-57.7%
CCc1cccc(NS(=O)(=O)c2c(C)nc3scc(C)n3c2=O)c1	9.84%
Br.O=C(CN1CCCCC1)c1cccc(Br)c1	7.58%
COc1cc(/C=N/NC(=O)c2cc3ccccc3cc2O)ccc1OCCN1CCCCC1	-65.9%
COc1ccccc1OCc1ccc(C(=O)NC(C)(C)C)o1	2.29%
CCC(=O)N(CCC(c1ccccc1)c1ccco1)Cc1cccs1 (centres unmarked)	-15.9%
O=[N+]([O-])c1ccc(C2CN=C(Nc3ccccc3)S2)cc1 (centres unmarked)	-60.2%
COc1ccc(C(=O)Nc2cccc3ccccc23)cc1	1.02%
COc1ccccc1NC(=O)COc1ccccc1	10.9%
OCC1(Cc2ccccc2)CCN(Cc2ccccn2)CC1	-9.51%
O=C(NCc1ccc2c(c1)OCO2)c1ccc2c(c1)OCCO2	8.03%
Cc1cc(C)nc(-n2nc(C)c3c(C(F)F)cc(C)nc32)n1	15.3%
Cc1csc(NC(=O)Cc2ccccc2[N+](=O)[O-])n1	8.85%
CN1CCN(c2nc(-c3ccc(Cl)cc3Cl)nc3ccccc23)CC1	-73.9%
CSc1nccc(Oc2cncc(Cl)c2)n1	8.61%
O=c1oc2ccccc2c2c1ncn2-c1ccccc1	-11.8%
Cc1ccccc1NC(=S)N(CCN1CCCCCC1)Cc1cccs1	-39.5%
COC(C(=O)Nc1ccnn1C1CCN(Cc2ccc(C)o2)CC1)c1ccccc1 (centres unmarked)	-2.65%
CCOC(=O)N1CCC(NC(=O)C2CCCN(Cc3nc(-c4ccc(CC)cc4)oc3C)C2)CC1 (centres unmarked)	-71.5%
COc1ccc(/C=N/Nc2cc(C)nc3ccc(OC)cc23)c(OC)c1	-50.1%
COc1ccc(O)c(C(=O)c2coc(=N)c(C(=O)Nc3ccc(SC(F)F)cc3)c2)c1	-69.9%
COc1ccccc1N1CCN(c2ncnc3c2oc2ccccc23)CC1	6.73%

SMILES	hERG current change (%, negative = inhibition) at 10uM
COc1ccc(CCN2C(=O)C3C4CC(C5C(C(=O)N/N=C\c6ccc(Cl)cc6)=NOC45)C3C2=O)cc1OC (centres unmarked)	-67.7%
CC(C)(C)OC(=O)N1CCC(Cc2cc(-c3ccccc3)no2)(C(=O)O)CC1	12.1%
Br.O=C(CN1CCCCC1)c1ccc(OC(F)F)cc1	-69.6%
C/C(=N\NC(=S)Nc1cc(S(=O)(=O)N2CCOCC2)ccc1Cl)c1ccc(N2CCOCC2)cc1	6.22%
Cc1cccc(C)c1NC(=O)CN(C)C(=O)C1CCN(c2ncnc3sc(C)c(C)c23)CC1	-46.7%
Cc1cc(C)n2nc(SCCOc3ccccc3)nc2n1	-38.7%
O=C(c1cccc(OC2CCN(Cc3cccc(OCCO)c3)CC2)c1)N1CCCC1	-2.71%
O=C(COC(=O)C12CC3CC(CC(O)(C3)C1)C2)NCCc1ccc(Cl)cc1	-10.8%
CC(=O)c1ccc(NC(=S)N2CCCC(CO)C2)cc1 (centres unmarked)	5.17%
CCOc1ccc(S(=O)(=O)NC2CC2)cc1	4.15%
c1ccc(-n2cccc2)c(N2CCCCC2)c1	3.76%
c1ccc(SCCN2CCc3ccccc3C2)cc1	-19.3%
COc1cc(NC(=O)Cc2cccs2)c(C(=O)O)cc1OC	21.7%
O=S(=O)(c1ccc(NC(=S)N/N=C/c2c3ccccc3cc3ccccc23)cc1)N1CCOCC1	8.09%
COc1ccc2ccccc2c1CNCc1ccccn1.Cl	-51.8%
O=C(Nc1cccc(S(=O)(=O)N2CCCCCC2)c1)C1CCN(C(=O)c2ccc(Cl)cc2)CC1	-41.9%
CCC(CC)NC(=O)c1nn(Cc2ccccc2)c(=O)c2ccccc12	10.9%
COc1ccc(OC)c(S(=O)(=O)N2CCC(C(=O)N3CCN(c4ccc(F)cc4)CC3)CC2)c1	-78%
COC(=O)c1ccc(CSc2ccc3nnc(-c4ccc(F)cc4)n3n2)o1	-29.1%
CN(CCOc1ccccc1)C(=O)c1cc([N+](=O)[O-])cc([N+](=O)[O-])c1	-56.9%
Cc1ccc(S(=O)(=O)N2CCN(C(=O)c3ccc(N4CCCC4)c([N+](=O)[O-])c3)CC2)cc1	-18.1%
CN(c1ccccc1)S(=O)(=O)c1ccc(C(=O)NCCc2ccc(F)cc2)cc1	-21.1%
CN(C)C(/C=C/Nc1ccc(F)cc1)=C(C#N)C#N	-8.47%

SMILES	hERG current change (%, negative = inhibition) at 10uM
COc1ccccc1-c1noc(CCC(=O)Nc2ccccc2Cl)n1	-4.71%
CC(NC(=O)Cn1cnnn1)C12CC3CC(CC(C3)C1)C2 (centres unmarked)	7.75%
CCN(CC(=O)Nc1c(F)cccc1F)C(=O)C1CCC1	-13.8%
O=C(CSc1nc2ccccc2[nH]1)N1CCN(c2ccc(F)cc2)CC1	-55.6%
CCNc1nc(NC(C)CC)nc(ON=C(C)C)n1 (centres unmarked)	-2.23%
O=C(CSc1ccc(Cl)cc1)N1CCN(c2ncc(C(F)(F)F)cc2Cl)CC1	-26%
COc1ccccc1-c1nc(S(=O)(=O)c2ccccc2)c(N2CCCCC2)o1	14.4%
N=C1N(/N=C/c2ccccc2)C(=Nc2ccccc2)C(=S)N1c1ccccc1	2.03%
Cc1ccc(C(=O)Nc2cc(C(C)C)c(O)c(C(C)C)c2)cc1	-4.12%
COCc1nnc(NC(=O)CCCOc2ccccc2OC)s1	9.6%
O=S(=O)(NCc1ccccn1)c1ccccc1	-2.19%
COc1ccc(S(=O)(=O)NCc2cccnc2)cc1C	17.1%
COc1ccc(NC(=O)c2cc3ccccc3o/c2=N\NS(=O)(=O)c2ccc(C)cc2)cc1	-13.6%
Cc1cc(C)nc(/N=C2\NC(=O)CC(C(=O)O)N2c2ccc(Cl)cc2)n1 (centres unmarked)	14.9%
CS(=O)(=O)N1CCN(C(=O)c2cc(-c3ccccc3)nc3ccccc23)CC1	-30.8%
CS(=O)(=O)O.Cc1cccc2c1Sc1ccc(Cl)cc1CC2N1CCNCC1.O (centres unmarked)	5.75%
C[C@@H]1CC=C[C@H]2[C@H]1C(=O)N(Cc1ccccc1)[C@H]2c1ccc(-c2ccc(F)cc2)cc1F	-0.198%
Cc1onc(-c2ccccc2)c1-c1nnc(CN2CCN(S(=O)(=O)c3ccccc3F)CC2)o1	-28.4%
CC(=O)NCC1CCCN(Cc2cn(-c3ccccc3)nc2-c2ccc3c(c2)OCO3)C1 (centres unmarked)	-45.9%
CCc1ccccc1NC(=O)CN1CCN(C(=O)CCC(=O)N2CCC(c3ccccc3)=N2)CC1	-58%
Nc1cc(C(=O)O)c(Oc2ccc(Cl)cc2Cl)cc1C(=O)O	7.83%
NNC(=O)c1ccc(COc2ccc3c(c2)CCC3)o1	0.852%
O=C1CC(c2ccccc2)CC2=C1C=Nc1ccccc1N2 (centres unmarked)	-61%

SMILES	hERG current change (%, negative = inhibition) at 10uM
CSCCC(NC(=O)c1ccco1)C(=O)N1CC=C(c2ccccc2)CC1 (centres unmarked)	-48%
CCn1c(COc2cccc(C)c2)nnc1SCC(=O)Nc1cccc(C(=O)OC)c1	-2.45%
O=C(Nc1cccc(NC(=O)C2CC2)n1)C1CC1	-6.67%
c1ccc2c(c1)OCCOCCOCCOCCOCCOc1ccccc1OCCOCCOCCO2	-59.2%
CCOC(=O)c1ccc(N=C2C(=S)N(c3ccc(C(=O)OCC)cc3)C(=N)N2/N=C/c2ccccc2)cc1	-52.7%
CCOc1cc(C(=S)N2CCOCC2)ccc1OS(=O)(=O)c1ccccc1	-10%
COc1ccc(CCC(C)NCc2ccccc2OC)cc1 (centres unmarked)	-40.4%
CC(C)OCCCNC(=O)COc1ccc2oc3c(c2c1)CCCC3	-4.97%
C=CCSC(CC)(CC)C(N)=O	3.1%
COc1ccc([N+](=O)[O-])cc1N(CC(=O)N1CCN(Cc2ccccc2)CC1)S(C)(=O)=O	5.94%
CC(C)[C@H](NC(=O)c1ccccc1)C(=O)Nc1cccc(S(=O)(=O)N2CCOCC2)c1	-2.22%
CNC(=S)NNC(=O)Cc1ccc(O)cc1	-3.23%
Cc1cc(C(=O)COC(=O)c2cccn2C)c(C)n1Cc1ccco1	21.4%
O=C(Cn1cnc([N+](=O)[O-])n1)N/N=C/c1ccccc1O	14.4%
O=C(NCc1ccccn1)c1ccccc1OCc1ccc(F)cc1	-56.9%
CCN(CC)C(=O)CSc1ncnc2c1cnn2Cc1ccccc1	-19.9%
Cc1c(Br)c([N+](=O)[O-])nn1C(C)C(=O)N1CCc2ccccc2C1 (centres unmarked)	-13.4%
C=CCOc1ccccc1CN1CCSCC1	-11.2%
O=C(NCc1ccco1)/C(=C/c1cccnc1)NC(=O)c1cccc(Br)c1	-59.6%
O=C(CSc1nnc(CN2CCCCC2)n1-c1ccccc1)c1ccc2c(c1)OCO2	-25.4%
CCc1ccc(NC2=NC(C(=O)NC3CCCCC3)CC(=O)N2)cc1 (centres unmarked)	14.9%
Cc1ccc(Cn2nc(C)c3cc(C(=O)OCC(N)=O)sc32)cc1	7.64%
COC(=O)c1cccc(NC(=O)c2ccco2)c1	4.02%
